Assay in all cases: PBM binding z-score (relative to random genomic background probes); higher = stronger binding; sequences stand for … in GC…GCGATTGACAGCGTAGAATGAAGG
Assay [1] has as its system PPARg:RXRa DBDmut IVT, anti-RXR (DBD mutation: RXRa K156A/R161A, NR concentration 270 nM, RXRa partner concentration 90 nM). The gist of the method:
(§1)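 Random background probes are the reference for binding z-scores. These scores derive from regression-normalized fluorescence on custom Agilent 4×180K protein-binding microarrays incubated 1 h with ligand-free nuclear receptor dimers. Binding was detected with antibodies against each partner (one per run).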

Assay [2] relates to PPARg:RXRa IVT, anti-PPARg (NR concentration 270 nM, RXRa partner concentration 90 nM). The gist of the method:
as §1

The subject of assay [3] is PPARg DBDmut:RXRa IVT, anti-PPARg (DBD mutation: PPARg1 K132A/R137A, NR concentration 270 nM, RXRa partner concentration 90 nM). In short, it runs like this: as §1
Assay [4] deals with PPARg DBDmut IVT, anti-PPARg (DBD mutation: PPARg1 K132A/R137A, NR concentration 270 nM). The gist of the method: as §1
Assay [5] concerns PPARg homodimer (NR concentration 180 nM). The gist of the method:
as §1

Assay [6] concerns PXR:RXRa (NR concentration 270 nM, RXRa partner concentration 90 nM). In short, it runs like this: as §1
The subject of assay [7] is PXR homodimer (NR concentration 270 nM). The gist of the method: as §1
In assay [8] the test system is RARa:RXR (NR concentration 270 nM, RXRa partner concentration 90 nM). The gist of the method:
as §1

Assay [9] has as its system RARa homodimer (NR concentration 270 nM). The gist of the method:
as §1

In assay [10] the test system is RARb:RXRa (NR concentration 270 nM, RXRa partner concentration 90 nM). In short, it runs like this: as §1
Assay [11] relates to RARb homodimer (NR concentration 270 nM). In short, it runs like this: as §1
Assay [12] has as its system RARg:RXRa (NR concentration 270 nM, RXRa partner concentration 90 nM). In short, it runs like this: as §1
Assay [13] deals with RARg homodimer (NR concentration 270 nM). In short, it runs like this: as §1
For assay [14], the system named is RXRa DBDmut IVT, anti-RXR (DBD mutation: RXRa K156A/R161A, NR concentration 90 nM). In short, it runs like this: as §1
The subject of assay [15] is RXRa homodimer (NR concentration 180 nM). The gist of the method: as §1
In assay [16] the test system is THRa:RXRa (NR concentration 90 nM, RXRa partner concentration 90 nM). The gist of the method: as §1
Assay [17] relates to THRa homodimer (NR concentration 90 nM). In short, it runs like this:
as §1

Assay [18] concerns VDR homodimer (NR concentration 270 nM). The gist of the method: as §1

With AGAATTAGGTTATTAAGATCAGGGAATTGCGGTC, the PBM binding z-score in [1] worked out at 6.63; in assay [2], 5.44; in assay [3] it was 1.55; in assay [4], 1.27; in assay [5], 1.3; in assay [6], 0.5. The PBM binding z-score in assay [7] was determined as 0.468; in assay [8] it was 0.229; in [9], 1.73; in [10], 0.932; in [11] it was 0.844; in assay [12] it was 0.403. The PBM binding z-score in [13] stood at 0.569; in assay [14], 0.599; in assay [15] it was 0.275; in [16], 0.913; in assay [17], 0.502; in [18], 0.494.

Turning to CCTACTGGGCCAAGGTCATTGGTCAGTCAAAGCA, the PBM binding z-score in [1] was 3.94; in assay [2], 4.88; in [3], -0.325; in assay [4], -0.629; in assay [5], 1.86; in assay [6] it was 3.62. Besides, the PBM binding z-score turned out to be 1.12 in assay [7]; 3.85 in assay [8]; 0.172 in assay [9]; 3.56 in [10]; 3.51 in assay [11]; 3.85 in assay [12]. Besides, the PBM binding z-score was 3.86 in assay [13]; 0.988 in assay [14]; 3.73 in assay [15]; 3.48 in assay [16]; 2.62 in assay [17]; 3.41 in assay [18].

In the case of AGAACGAGGGAACGCTGAGTTGATAGCAGAGTAG, the PBM binding z-score in [1] is 0.157; in [2], 0.0104; in assay [3], -0.0244; in assay [4] it was -0.171; in assay [5], -0.732; in assay [6], -0.323. In addition, the PBM binding z-score in assay [7] was -0.229; in assay [8] it was -0.613; in assay [9] it was 0.201; in assay [10] it was -0.517; in [11] it was -0.725; in assay [12], -0.0293. Moreover, the PBM binding z-score in assay [13] was 0.175; in assay [14], -0.477; in assay [15] it was -0.0289; in assay [16], -0.362; in assay [17], -1.15; in assay [18] it was 0.248.

Regarding GGAACGAGGGCATTCGAGTTTATAGCATGGCGAT, the PBM binding z-score in assay [1] was 2.91; in [2], 2.31; in assay [3], -0.439; in assay [4], -0.834; in assay [5], -0.0637; in assay [6], 5.87. Besides, the PBM binding z-score is 7.33 in [7]; 1.14 in assay [8]; -0.16 in [9]; 1.9 in assay [10]; 0.829 in assay [11]; 1.22 in assay [12]. Also, the PBM binding z-score in [13] was 1.53; in [14], 3.83; in assay [15], 0.915; in assay [16], 3.48; in [17], -0.483; in assay [18], 4.64.

Consider TCTCGTAGGACACGAAAGGTCAGAGCTCGACATC, for which the PBM binding z-score in assay [1] is 1.81; in [2] it was 1.71; in [3], -0.191; in assay [4] it was 0.17; in [5], 3.44; in [6], 3.94. The PBM binding z-score was 0.393 in assay [7]; 4.37 in assay [8]; 1.1 in assay [9]; 4.02 in assay [10]; 4.53 in [11]; 4.69 in assay [12]. Also, the PBM binding z-score in assay [13] turned out to be 5.29; in assay [14], 1.16; in [15], 4.44; in assay [16], 3.28; in assay [17], 0.778; in assay [18] it was 0.852.

For the sequence CCTATTAGTTGACCATAAGGGGAACCGAAGCTCG, the PBM binding z-score in assay [1] was 0.601; in assay [2], 0.106; in [3] it was 0.62; in assay [4] it was 0.755; in assay [5] it was 1.54; in [6], 0.541. The PBM binding z-score came to 0.854 in assay [7]; 0.248 in [8]; 2.37 in [9]; 0.582 in assay [10]; 0.9 in assay [11]; 0.438 in [12]. In addition, the PBM binding z-score in [13] stood at 0.565; in assay [14], 0.467; in assay [15] it was 0.236; in assay [16], 0.633; in assay [17] it was 0.694; in assay [18] it was 0.895.

As for TCAGACAGGTGAATGTAACTCAGGTACGCAGTCG, the PBM binding z-score in [1] is 2.43; in assay [2], 0.904; in assay [3], -0.264; in [4] it was -0.0774; in assay [5], 0.0893; in assay [6], 0.012. Also, the PBM binding z-score is -0.109 in assay [7]; 0.0859 in assay [8]; -0.00412 in assay [9]; 0.652 in assay [10]; 0.305 in assay [11]; 0.399 in assay [12]. Also, the PBM binding z-score in assay [13] came out at 0.476; in assay [14] it was 1.01; in [15] it was 0.802; in assay [16], 0.274; in assay [17], 0.15; in assay [18] it was 0.463.

(Values after the supplement of paper PMC6555819.)
